Sm TGR block: blocks Schistosoma mansoni thioredoxin glutathione reductase; AID 485364; hit rate 3% among 360,000; Q962Y6; purified TGR, DTNB reduction, TNB absorbance 405 nm; Potency, µM (doses to about 114 µM), without a hit: top-dose activity change, negative = inhibition, usual class: inhibitors; also: % is scaled to controls: 0 for no effect and ±100 for the full control effect; nearly all actives have a fitted effect of over 60% in size
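TGR 20 nM + NADPH 100 uM (dispensed conc.), cpd preinc 15 min RT; start with NADPH (500 uM addition) then DTNB (15 mM addition). Kinetic TNB absorbance, 405 nm filter. Four-parameter Hill fit across titration.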
AMA1 RON2 block: inhibitors of Plasmodium falciparum AMA1-RON2 interaction. Potency, µM (titrated, usually from 58.2 µM), for inactives: at the highest dose activity change, negative = inhibition, hits mostly inhibitors. AlphaScreen AMA1-biotinylated RON2 peptide binding. hit rate 0.2% among 360,000;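 also: 0% = vehicle wells and -100% = peptide control; nearly all actives have a fitted effect of over 45% in size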
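AMA1 (3D7) with his tag at 25 nM final met compounds first, then biotinylated RON2 peptide at 25 nM; detection used donor plus acceptor beads, 10 µg/mL apiece, read by AlphaScreen after 30 min at room temperature.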
Pf growth 96h: inhibits malaria parasite growth, 96 h. P. falciparum luciferase reporter growth, 96 h. Potency, µM (highest dose often 28.7 µM), without a hit: at the top dose activity change, negative = inhibition, most hits filed as inhibitors. hit rate 6.9% among 320,000. AID 504834; also: % is scaled to controls: 0 for no effect and ±100 for the full control effect
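Luminescence readout: decreased luciferase signal marks inhibited growth of reporter-expressing P. falciparum in infected red cells (2% hematocrit, 0.05% parasitemia final), exposed to compound two generations (96 h, 37 C, 5% CO2).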
NS1 function inh: influenza NS1 inhibition. hit rate 0.4% among 270,000. Potency, µM (titrated, usually from 46.1 µM), for inactives: top-dose activity, positive = more growth. AID 2326; calls by dose curve; also: actives are rising curves; nearly all actives have a fitted effect of over 50% in size
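OD600 was taken as the measure of yeast growth restored by compound in an NS1-expressing S. cerevisiae strain. Cells had been washed out of glucose medium and diluted 1:100 into galactose -URA medium, pH 6.0.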
Pf growth 48h: P. falciparum growth inhibition at 48 hours (one generation); P. falciparum luciferase growth in erythrocytes, 48 h; Potency, µM (series often up to 28.7 µM), for the others: at the highest dose activity change, negative = inhibition, most hits filed as inhibitors; hit rate 5.9% among 310,000; also: % is scaled to controls: 0 for no effect and ±100 for the full control effect
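Here the parasites carry a stable luciferase gene and grow inside erythrocytes in Albumax-based RPMI medium with compound for one erythrocytic cycle. Activity is scored as loss of luminescent signal.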
An asterisk follows results filed as active; u = inconclusive; x = not tested or not shown; ! = not confirmed by another sample; [ ] = dose if it differs, or a comment. Only some compounds are listed: those with a hit (about 11% of all), similar ones and a draw of the others. Unless noted, calls follow the shape of the dose curve; as a rule, active = well fitted curve in the direction sought with a large enough effect; inconclusive = small, poorly fitted or top-dose-only effect, or another doubt; inactive = no such curve, though single readings can be large; an effect the other way counts as inactive or inconclusive. Potency is read from the fitted curve at half-maximal effect.

SMILES	Sm TGR block	AMA1 RON2 block	Pf growth 96h	NS1 function inh	Pf growth 48h
O=C1NC(=O)N(c2cccc(Cl)c2)C(=O)/C1=C\c1ccc(Sc2nc3ccccc3[nH]2)o1	7.08µM*	u	20.1%	0.8%	5.2%
CC(C)NC(=O)/C(=C/c1ccco1)c1ccccc1	u	-2.6%	u	0.7%	31.0%
CC(C(=O)Nc1ccccc1C(F)(F)F)n1nc(-c2ccccc2)c2c(c1=O)CCCC2 (stereo not given)	-4.2%	x	x	x	x
Cc1ccc(OCc2nc(-c3ccccn3)no2)c(Br)c1	3.9%	14.6%	2.33µM*	-33.7%	13.6%
Cc1cc(C)c(NC(=O)/C(=C/c2ccco2)c2ccccc2)c(C)c1	25.1µM*	-2.8%	u	-10.2%	x
CNC(=O)Oc1ccc2c(c1)[C@]1(C)CCN(C)[C@@H]1N2C	0.0%	-0.3%	3.7µM*	-18.8%	8.28µM*
O=C1/C(=C\c2ccc(Br)o2)SC(=Nc2ccccc2)N1c1ccccc1	u	u	9.28µM*	2.6%	u
OC(CC(O)c1ccccc1)c1ccccc1 (stereo not given)	x	-2.0%	x	x	x
COc1cc2cccc(OC)c(=O)c2c(O)c1OC	-10.4%	-12.3%	101.1%	-3.7%	58.0%
COc1ccc(Nc2cc(C(=O)NCCCN3CCOCC3)c3ccccc3n2)cc1	-0.4%	-2.0%	56.7%	-4.0%	3.4%
CCCn1c(N)c(C(=O)CSc2nnc(C3CC3)n2C2CC2)c(=O)[nH]c1=O	x	-13.2%	x	x	x
CCOC(=O)c1c(CSc2nc(C)cc(C)c2C#N)n(C)c2cc(Br)c(OC(C)=O)cc12	5.2%	4.2%	u	9.3%	u
CC(C)Cc1nnc(NC(=O)C2CC(=O)N(c3ccc4c(c3)OCCO4)C2)s1 (stereo not given)	-6.1%	u	-29.0%	x	-9.3%
COc1ccc(NC(=O)C2CCCN(S(=O)(=O)c3ccc(Cl)cc3)C2)cc1 (stereo not given)	0.0%	x	x	x	x
CN1CCN(S(=O)(=O)c2cnccc2N2CCN(c3cccc(Cl)c3)CC2)CC1	-1.8%	-4.9%	2.62µM*	-6.2%	2.62µM*
CN(Cc1ccccc1)c1ccc2cc(S(=O)(=O)N3CCCCC3)ccc2n1	5.0%	x	x	x	x
Cc1cccc(C)c1NC(=O)/C(=C/c1ccco1)c1ccccc1	31.6µM*	-10.2%	10.4µM*	-0.5%	x
CCCCCCCn1c(=N)n(CC(O)c2ccco2)c2ccccc21 (stereo not given)	2.6%	-16.6%	u	-1.9%	4.15µM*
COc1ccc(OC)c(NC(=O)Nc2nc(C(N)c3ccccc3Cl)cs2)c1 (stereo not given)	x	-5.1%	x	x	x
CCCCN1C(=O)c2ccc(C(=O)Nc3c(N)n(CCCC)c(=O)n(C)c3=O)cc2C1=O	-0.3%	u	5.22µM*	-17.8%	5.5%
COc1cc(/C=C/C(=O)Nc2cccc(S(=O)(=O)NC3=NCCCCC3)c2)ccc1OCC#N	-8.2%	-8.1%	u	x	10.4µM*
C[N+]1(C)[C@@H]2CC[C@H]1CC(OC(=O)C(c1ccccc1)c1ccccc1)C2 (stereo not given in full)	3.7%	-0.8%	3.29µM*	-1.4%	2.33µM*
N=c1n(CCN2CCCC2)c2ccccc2n1CC(O)c1ccco1 (stereo not given)	-24.6%	-1.9%	14.6%	-3.8%	u
FC(F)(F)c1cccc(NC(=S)Nc2ccc(Cl)cc2Cl)c1	22.4µM*	13.9%	u	-54.5%	u
FC(F)(F)c1cccc(NC(=S)Nc2cccc(NC(=S)Nc3cccc(C(F)(F)F)c3)n2)c1	-18.4%	76.7%	u	-2.6%	11.7µM*
SMILES	Sm TGR block	AMA1 RON2 block	Pf growth 96h	NS1 function inh	Pf growth 48h
C[C@H]1CCC/C=C/[C@@H]2C[C@H](O)C[C@H]2[C@H](O)/C=C/C(=O)O1	u	-3.6%	2.94µM*	x	2.08µM*
CCOC(=O)c1c(CSC(=N)N)n(-c2ccc(Br)cc2)c2cc(Br)c(OC(C)=O)cc12	-15.1%	5.4%	u	u	1.85µM*
COc1ccc(Cn2c(N)c(C(=O)NCc3ccco3)c3nc4ccccc4nc32)cc1	-35.7%	18.8%	u	8.7%	u
O=C(NNC(=S)Nc1ccc(Cl)cc1Cl)c1ccncc1	5.1%	26.2%	4.15µM*	11.7%	24.1%
Cc1ccc(NC(=O)CCc2nc3ccccc3s2)c(O)c1	-1.0%	4.7%	0.1%	7.4%	-5.8%
COC(=O)C1CN(C(=O)C(C)Oc2ccc(F)cc2)c2ccccc2O1 (stereo not given)	-0.8%	-7.2%	u	4.1%	-0.4%
COc1ccc(NS(=O)(=O)c2cccc(C(=O)NNC(=O)CN3C(=O)NC(C)(C)C3=O)c2)cc1	3.9%	38.7%	23.0%	x	10.3%
CC[C@H](C)[C@@H](C(=O)N1CCNCC1)n1cc([C@@H](N)CO)nn1	-4.9%	17.5%	65.6%	-0.9%	1.5%
COc1cc2c(cc1C1C(C#N)=C(N)OC3=C1C(=O)CC(C)(C)C3)OCO2 (stereo not given)	89.1µM*	21.6%	6.3%	5.1%	u
Cc1ccc(C2N3CC4(C)CN2CC(c2ccccc2)(C3)C4=O)cc1 (stereo not given)	3.3%	x	x	x	x
O=C(Nc1ccncc1)C1CCN(S(=O)(=O)c2ccccc2C(F)(F)F)CC1	0.4%	-0.5%	3.29µM*	17.3%	u
COc1ccccc1NC(=O)c1ccc2c(c1)N(CC#N)C(=O)C(C)(C)O2	9.2%	10.0%	11.7µM*	-3.0%	-22.7%
O=C(Nc1ccc(S(=O)(=O)N2CCCCC2)cc1)C1CCCN(C(=O)c2ccc(Cl)cc2)C1 (stereo not given)	-0.7%	9.6%	11.7µM*	u	u
Cc1ccccc1OCc1nc(-c2cccnc2)no1	39.8µM*	20.4%	u	5.1%	3.3%
COc1ccc(CCn2c(N)c(C(=O)NCc3ccco3)c3nc4ccccc4nc32)cc1OC	15.8µM*	50.1%	17.5%	8.7%	5.22µM*
CC1(C)CC(=O)C2=C(C1)OC(N)=C(C#N)C2c1ccccc1 (stereo not given)	0.0%	-3.8%	u	-5.6%	-6.5%
Cc1cc(OCc2nc(-c3cccnc3)no2)c(C)cc1Br	5.8%	1.7%	-32.7%	u	23.5%
COC(=O)c1ccc(CSc2nnc(CNC(=O)COc3ccc(Cl)cc3)o2)o1	-18.5%	0.0%	5.86µM*	-5.0%	-11.8%
Nc1c(C(=O)NCc2ccco2)c2nc3ccccc3nc2n1CCc1ccccc1F	25.1µM*	38.0%	x	14.7%	10.4µM*
COCCCN1C(=O)c2ccc(C(=O)NCc3ccco3)cc2C1=O	28.2µM*	0.8%	9.0%	1.0%	3.7%
O=C(COc1ccc(Cl)cc1)NCc1nnc(SCC(=O)Nc2ccc(F)cc2F)o1	17.5%	0.0%	-24.7%	x	23.4%
O=C(Nc1ccccc1C(=O)Nc1nnc(C(F)(F)F)s1)c1ccccc1	2.8%	-7.3%	2.62µM*	-1.2%	1.17µM*
O=C(O)c1ccccc1C(=O)NNc1ccc(F)cc1	50.1µM*	-0.6%	70.7%	-56.0%	-2.3%
Cc1ccnc(N2C(=O)c3ccccc3C2=O)c1	-0.7%	-11.3%	11.7µM*	1.2%	-14.0%[0.00184 µM]
Cc1ccnc(N2C(=O)c3cccc4c([N+](=O)[O-])ccc(c34)C2=O)c1	-20.6%	1.5%	-13.1%	-34.6%	0.2%
N/C(=N\NC(=O)c1sccc1OCc1ccc(Cl)cc1Cl)c1ccccn1	23.4%	33.4%	u	-0.1%	3.29µM*

Screens as filed in PubChem.
